Test [1] has as its target Aldehyde dehydrogenase, mitochondrial (Homo sapiens) (UniProt P05091). The test is described as follows: qHTS for Inhibitors of the Aldehyde Dehydrogenase Family (ALDH2) Primary screen (AID 2061308). Also: nearly all actives have a fitted effect of over 55% in size. Also: potency is read from the fitted curve at half-maximal effect.
For test [2], the target named is Retinaldehyde dehydrogenase 3 (Homo sapiens) (UniProt P47895). The test is described as follows: qHTS for Inhibitors of the Aldehyde Dehydrogenase Family (ALDH1A3) Confirmatory screens (AID 2061311; also: nearly all actives have a fitted effect of over 60% in size; also: potency is read from the fitted curve at half-maximal effect). (In general: qHTS replaces the single test concentration by a dilution series.)
Test [3] deals with Retinal dehydrogenase 2 (Homo sapiens) (UniProt O94788). Nature of the test: qHTS for Inhibitors of the Aldehyde Dehydrogenase Family (ALDH1A2) Confirmation screens (AID 2061314). Also: nearly all actives have a fitted effect of over 65% in size. Also: potency is read from the fitted curve at half-maximal effect.
The target of test [4] is Retinaldehyde dehydrogenase 3 (Homo sapiens) (UniProt P47895). The test is described as follows: qHTS for Inhibitors of the Aldehyde Dehydrogenase Family (ALDH1A3) Primary screen (AID 2061315).
Test [5] addresses Aldehyde dehydrogenase 1A1 (Homo sapiens) (UniProt P00352). The test is described as follows: qHTS for Inhibitors of the Aldehyde Dehydrogenase Family (ALDH1A1) Confirmatory screens (AID 2061316). Also: nearly all actives have a fitted effect of over 65% in size. Also: potency is read from the fitted curve at half-maximal effect.

Records with an inconclusive call do not appear. The source made the active and inactive calls. Calls follow the shape of the dose curve; as a rule, active = well fitted curve in the direction sought with a large enough effect; inconclusive = small, poorly fitted or top-dose-only effect, or another doubt; inactive = no such curve, though single readings can be large; an effect the other way counts as inactive or inconclusive.

With `C/C(=C\c1ccc2c(c1)OCO2)C1Nc2cccc3cccc(c23)N1`, the Potency result in test [1] was “inactive”. Also, the Potency in test [2] was 2.83 µM (active).
Regarding `CC(=O)NC(c1cc(Cl)c2ccccc2c1O)C(C)C` (stereo not drawn), the Potency entry in test [1] was “inactive”. Moreover, the figures for the Potency in test [2] and in test [3] were 8.96 µM (active) and 20.1 µM (active), respectively.
In the case of `O=C(O)c1ccc(O)c2ncc(NCC3CCCN(CCc4ccccc4)C3)cc12` (stereo not drawn), the Potency entry in test [1] is “inactive”.
Take `CNc1ncc(-c2cccc3ccccc23)o1`: the Potency result in test [1] and in test [4] was “inactive” each time. Also, the Potency in test [2] was 25.2 µM (active); in test [3], 10.1 µM (active).
With `Fc1ccccc1-c1nc(-c2cccc(-c3nn[nH]n3)c2)no1`, in test [1], the Potency result is “inactive”.
In the case of `CC(=O)c1ccc(N2CCN(C(=O)c3ccc4c(c3)CCC(=O)N4)CC2)cc1`, the Potency entry in test [1] is “inactive”.
Take `O=C1c2ccccc2C(=O)c2cc(S(=O)(=O)Nc3cccc4cccnc34)ccc21`: in test [1], the Potency entry is “inactive”. Moreover, the Potency in test [2] is 15.9 µM (active).
As for `COc1ccc(CNc2ccc(N3CCN(C(C)=O)CC3)cc2)cc1OC`, the Potency result in test [1] is “inactive”. Further, the Potency in test [2] and in test [3] was 12.7 µM (active) each time.
For `CC1=CC2=C(C)C(=O)[C@](C)(O)[C@H](O)C2=CO1`, in test [1], the Potency result is “inactive”.
Regarding `CN1CCN(c2ccc(-c3cc(O)c4ncccc4c3)cc2)CC1`, in test [1], the Potency result was “inactive”.
On to `COc1ccc(C(O[C@@H]2O[C@H](CO)[C@@H](O)[C@H](O)[C@H]2O)C(CO)Oc2ccc(/C=C/CO)cc2OC)cc1O` (stereo partly drawn), for which the Potency result in test [1] was “inactive”.
On the same count and under the same terms, then `Cc1ccc(-c2ccc(CNc3nc(-c4ccccc4C(C)C)nc4ccsc34)cc2)cn1`, with “inactive”; and `O=C(O)c1ccc(-c2noc(-c3ccc(F)cc3)n2)cc1`, with “inactive”; and `Oc1cc(Nc2ccc(N3CCCCC3)cc2)cc2cccnc12`, with “inactive”.
On to `CCC(=O)NC(c1cc(Cl)c2ccccc2c1O)C(C)C` (stereo not drawn), for which the Potency result in test [1] was “inactive”. For the same compound, the results for the Potency in test [2] and in test [3] were 12.7 µM (active) and 28.3 µM (active), respectively.
`CN(C)CCN(Cc1ccc(-c2ccc(CNCCc3ccccc3)cc2)cc1)C(=O)CCC1CCCC1`: the Potency entry in test [1] was “inactive”.
Take `Cc1ccc2nc3sc(C(=O)NCCc4cccnc4)cc3cc2c1`: in test [1], the Potency entry is “inactive”. Further, the Potency in test [2] is 12.7 µM (active).
With `Oc1ccc(COCc2ccc(F)cc2)c2cccnc12`, the Potency result in test [1] was “inactive”. Further, the Potency in test [2] was 10.1 µM (active).
Regarding `O=C1Nc2ccccc2/C1=C\c1ccc([N+](=O)[O-])cc1`, the Potency entry in test [1] and in test [4] was “inactive” throughout. Also, the Potency was 17.8 µM (active) in test [2] and 2.83 µM (active) in test [3].
Take `CC(C)(C)OC(=O)N1CCN(c2ccc(NCc3ncc(-c4ccc(C#N)cc4)o3)cc2)CC1`: in test [1], the Potency is 1.12 µM (active).
Regarding `COc1cncc(NC(=O)c2cccs2)c1`, the Potency entry in test [1] is “inactive”. Further, in test [2], the Potency is 11.3 µM (active).
Consider `CC(C)c1ccccc1-c1nccc(NCc2ccc(-c3cccnc3)cc2)n1`, for which, in test [1], the Potency entry was “inactive”.
As for `CC(=O)c1ccc(N2CCN(S(=O)(=O)c3cc4c(cc3Cl)NC(=O)C4)CC2)cc1`, the Potency result in test [1] is “inactive”. In addition, the Potency in test [2] was 3.55 µM (active).
`CNC(=O)c1ccccc1Nc1cc(Nc2ccc(N3CCOCC3)cc2OC)ncc1C(F)(F)F`: in test [1], the Potency result was “inactive”. Besides, the Potency in test [2] was 3.57 µM (active).
In the case of `Cc1ccc(-c2ccc(=O)n(CC(=O)NCCc3ccccc3)c2)cc1`, in test [1], the Potency result was “inactive”.
As for `O=C1Nc2ccc(C(=O)c3ccco3)cc2/C1=C/c1cc(Cl)c(O)c(Cl)c1`, the Potency result in test [1] and in test [4] was “inactive” each time. Moreover, the values for the Potency in test [2] and in test [3] were 14.1 µM (active) and 12.6 µM (active), respectively.
For `Oc1ccc(/C=C/c2ccccc2)c2cccnc12`, the Potency result in test [1] is “inactive”. Further, the Potency in test [2] was 14.2 µM (active).
As for `CC1(C)OB(c2ccc(O)c3ncc(N4CCNCC4)cc23)OC1(C)C`, the Potency entry in test [1] is “inactive”.
With `O=[N+]([O-])c1ccccc1S(=O)(=O)Nc1cccc2cccnc12`, the Potency result in test [1] was “inactive”. Further, the Potency is 12.7 µM (active) in test [2] and 0.712 µM (active) in test [3].
For `CN1CCN(c2ccc(Nc3c4ccccc4nc4ccccc34)cc2)CC1`, the Potency result in test [1] is “inactive”.
As to `CC(C)(C)OC(=O)N1CCN(c2ccc(NCc3ccc(-c4cc(C(F)(F)F)cc(C(F)(F)F)c4)o3)cc2)CC1`, the Potency entry in test [1] was “inactive”.
As for `Cc1ccc(C)c(SC2=NS(=O)(=O)c3cc(C(=O)NCc4ccccc4)ccc32)c1`, the Potency entry in test [1] is “inactive”.
`CC(C)N1CCc2c(sc(NC(=O)c3ccccc3)c2-c2nc3ccccc3s2)C1`: in test [1], the Potency was 22.4 µM (active). The Potency result in test [2] is “inactive”.
Turning to `Cc1ccc(S(=O)(=O)Nc2cnccc2C(=O)Nc2ccc(N3CCOCC3)cc2)cc1`, the Potency result in test [1] is “inactive”. Besides, the results for the Potency in test [2] and in test [3] were 4 µM (active) and 6.34 µM (active), respectively.
Consider `COc1ccc(Nc2cc(O)c3ncccc3c2)cc1`, for which the Potency result in test [1], in test [3] and in test [5] was “inactive” each time. Besides, the Potency in test [2] was 0.0357 µM (active).
On to `Oc1cc(NCc2ccc(F)cc2)cc2cccnc12`, for which the Potency result in test [1] and in test [3] was “inactive” each time. The Potency in test [2] is 1.59 µM (active); in test [5], 7.12 µM (active).
As to `O=C(C(NS(=O)(=O)c1ccc2[nH]c(=O)ccc2c1)c1cccc(C(F)(F)F)c1)N(Cc1ccco1)Cc1cccs1` (stereo not drawn), the Potency entry in test [1], in test [4] and in test [5] was “inactive” each time. Further, the Potency in test [2] is 25.2 µM (active); in test [3], 12.7 µM (active).
Regarding `COc1ccc(C2NC(=O)c3ccccc3N2)cc1COc1ccc(NC(C)=O)cc1` (stereo not drawn), the Potency result in test [1], in test [2] and in test [4] was “inactive” each time.

For the origin of these results see PubChem BioAssay (NCATS).
